About 3,300 (1.1%) of roughly 310,000 compounds were called active.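 Rule for the calls: active = B-score under library mean minus 3 SD, initial fluorescence not abnormally high, positive integrated signal ratio; inactive = the rest.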 Many of the other results were omitted from the sample, so actives are more common in it than they were.

Short transient receptor potential channel 6 (Mus musculus), sequence (Q61143 whole entry, looked up): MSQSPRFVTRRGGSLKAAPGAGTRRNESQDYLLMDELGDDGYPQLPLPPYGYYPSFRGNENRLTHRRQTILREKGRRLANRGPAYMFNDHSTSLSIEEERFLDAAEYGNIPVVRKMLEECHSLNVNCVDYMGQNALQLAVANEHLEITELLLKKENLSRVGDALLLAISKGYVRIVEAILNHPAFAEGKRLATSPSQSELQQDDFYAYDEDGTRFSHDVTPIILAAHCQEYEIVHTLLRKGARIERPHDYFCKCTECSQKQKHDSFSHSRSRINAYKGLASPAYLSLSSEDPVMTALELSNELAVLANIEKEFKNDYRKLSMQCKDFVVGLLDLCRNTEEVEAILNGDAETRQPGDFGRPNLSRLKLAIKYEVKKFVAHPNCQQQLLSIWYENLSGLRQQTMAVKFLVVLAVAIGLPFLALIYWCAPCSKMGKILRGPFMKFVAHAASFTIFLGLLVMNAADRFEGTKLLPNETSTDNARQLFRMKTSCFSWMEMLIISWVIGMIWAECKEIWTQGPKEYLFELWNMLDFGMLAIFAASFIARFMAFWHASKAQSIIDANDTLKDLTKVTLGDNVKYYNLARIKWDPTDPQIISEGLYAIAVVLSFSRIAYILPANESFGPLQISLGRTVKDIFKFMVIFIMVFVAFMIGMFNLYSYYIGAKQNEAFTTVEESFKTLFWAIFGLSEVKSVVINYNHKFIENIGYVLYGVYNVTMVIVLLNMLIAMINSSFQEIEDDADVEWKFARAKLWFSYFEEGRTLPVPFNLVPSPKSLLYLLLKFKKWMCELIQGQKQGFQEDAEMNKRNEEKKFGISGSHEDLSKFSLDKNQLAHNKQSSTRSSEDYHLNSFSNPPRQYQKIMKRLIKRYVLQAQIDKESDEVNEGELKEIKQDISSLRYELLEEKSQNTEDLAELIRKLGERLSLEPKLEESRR

The assay concerns the target Short transient receptor potential channel 6 (Mus musculus) (UniProt Q61143). The assay is described as follows: mouse TRPC6 channel inhibitors, primary screen, cell-based, HEK293, membrane potential dye (AID 2553).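 For B-score: B-score derived from integrated fluorescence ratio over the kinetic read; more negative B-score means stronger inhibition of depolarization.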 The note with it: ACh-evoked depolarization, at 10 µM; active compounds read low.
As to `COCc1cc(OC(=O)N(C)C)nc(-c2ccc(C)c(Cl)c2)n1`, the B-score result was “inactive”.

Turning to `CC1=C(C(=O)Nc2ccccc2)S(=O)(=O)CCO1`, the B-score entry is “inactive”.

As to `COc1c(O)ccc2c1-c1c3c(cc4c1C(C2)N(C)CC4)OCO3` (stereo not given), the B-score entry is “inactive”.

Take `CCCCCCCCCCCCn1ccc(=N)cc1`: the B-score is -8.97 (active).

As for `CC(Cc1ccccc1)NC=O` (stereo not given), the B-score entry is “inactive”.

For `c1ccc(CC2CCCCN2)cc1` (stereo not given), the B-score entry was “inactive”.

Consider `C[N+]12CN3CN(CN(C3)C1)C2`, for which the B-score entry is “inactive”.

Turning to `CCOc1cccc(=NC2CCCCC2)c2c(C)[nH]c(C)c12`, the B-score is -8.34 (active).

For the molecule `CC1(C)Cc2c(C#N)c(N3CCNCC3)nc(-c3ccco3)c2CS1`, the B-score was -5.98 (active).

Turning to `Cc1cccc(OP(=O)(Oc2cccc(C)c2)OC(c2ccccc2)C(F)(F)F)c1` (stereo not given), the B-score result was “inactive”.

As for `COc1cccc(-c2nc3ccc(N4CCN(C)CC4)cc3[nH]2)c1`, the B-score was -9.09 (active).

For `CC1=CC(=Cc2sc3ccccc3[n+]2C)C=C(C)O1`, the B-score was -5.72 (active).

Turning to `CN1CCN(Cc2ccc(OC(F)(F)F)cc2)CC1`, the B-score entry is “inactive”.

For the molecule `CCOP(=O)(OCC)C(NC(=O)c1ccc(C)cc1)C(Cl)(Cl)Cl` (stereo not given), the B-score entry is “inactive”.

Regarding `CN1CCN(c2cc(N3CCNCC3)ccc2[N+](=O)[O-])CC1`, the B-score is -9.48 (active).

With `CCOP(=S)(OCC)C(O)CCCCCn1c(=O)c(F)cn(C2CCCO2)c1=O` (stereo not given), the B-score entry is “inactive”.

In the case of `COc1ccc(Br)cc1CNCCc1cccc(Cl)c1`, the B-score entry was “inactive”.

Take `COc1ccccc1NC(=O)N1C[C@@H]2C[C@@H](C1)c1cccc(=O)n1C2`: the B-score result is “inactive”.

As to `NCCc1c[nH]c2ccc(O)cc12`, the B-score entry was “inactive”.

In the case of `CCN1CCN(c2ccc([N+](=O)[O-])cc2C#N)CC1`, the B-score entry is “inactive”.

Take `N[C@@H](Cc1c[nH]c2ccccc12)c1nnc(SCc2c(F)cccc2Cl)o1`: the B-score result was “inactive”.

Turning to `Cc1nn(Cc2ccccc2Cl)c(Cl)c1C(=O)OC(C(=O)NC(N)=O)C(C)C` (stereo not given), the B-score result was “inactive”.

Turning to `Cc1nc2ccc(N3CCN(C)CC3)cc2nc1C`, the B-score entry was “inactive”.

Regarding `CC(C)(C)[C@]1(O)C[C@@H]2OC(=O)C[C@@]23C(=O)O[C@@H]2OC(=O)[C@H](O)[C@]213`, the B-score entry is “inactive”.

As for `O=c1[nH]c(O)c(C=Nc2cc(F)cc(F)c2)c(=O)[nH]1`, the B-score entry is “inactive”.

With `c1ccc(C2NCc3ccccc3-n3cccc32)cc1` (stereo not given), the B-score entry is “inactive”.

In the case of `CC1=C2C(=O)C3C(CC=C4CC(OC5OC(O)C(O)C(O)C5CO)CCC43C)C2CCC12OC1CC(C)CNC1C2C` (stereo not given), the B-score entry was “inactive”.

Turning to `CCCCCCN=C(CC)c1c(O)n(CCCC)c(=O)[nH]c1=O`, the B-score entry was “inactive”.

For the molecule `Cc1nc2ccccn2c1P(=S)(N1CCCCC1)N1CCCCC1`, the B-score result is “inactive”.

In the case of `N=c1ccccn1Cc1ccccc1`, the B-score entry is “inactive”.

The values above are taken from PubChem BioAssay AID2553 (Johns Hopkins Ion Channel Center, 2010).
